Vc quorum ag-1 – inducers of Vibrio cholerae quorum light production without autoinducers, primary screen, BH1578 luxS cqsA deficient, single point; V. cholerae BH1578 lux reporter, luminescence, 6 h; AID 588436, 2011; activation, % at 18.7 µM; actives 0.16% (n = 350,000); in the data active = activation mostly above about 9.7%, no sharp cut-off
MazEF act – activators of E. coli MazEF toxin-antitoxin RNase, primary screen, biochemical, fluorescence, uHTS | actives 0.32% (n = 350,000) | activation, % at 20 µM | Endoribonuclease toxin MazF (Escherichia coli (strain K12)), P0AE70 | FAM/BHQ RNA-DNA oligo cleavage fluorescence, 5 h; in the data active = activation above about 50%
Target sequence (P0AE70 whole entry, looked up): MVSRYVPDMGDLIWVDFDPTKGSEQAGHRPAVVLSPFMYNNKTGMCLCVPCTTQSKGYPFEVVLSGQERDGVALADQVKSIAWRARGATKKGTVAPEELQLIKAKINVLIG
BJeLR lethal – MLPCN primary cell-based screen for lethality selective to Ras in HRASV12 cells. BJeLR (HRASV12) viability, CellTiter-Glo ATP luminescence, 48 h. inhibition, % (no concentration beside the values). actives 0.17% (n = 300,000). AID 1554, 2009; in the data active = inhibition above about 50%
DUSP3 inh – VHR1 phosphatase inhibitors, primary screen, biochemical, absorbance, uHTS | Dual specificity protein phosphatase 3 (Homo sapiens), P51452 | recombinant VHR phosphatase, pNPP absorbance | inhibition, % at 13.3 µM | actives 0.52% (n = 290,000) | AID 1654, 2009; in the data active = inhibition above about 50%
Target sequence (P51452 whole entry, looked up): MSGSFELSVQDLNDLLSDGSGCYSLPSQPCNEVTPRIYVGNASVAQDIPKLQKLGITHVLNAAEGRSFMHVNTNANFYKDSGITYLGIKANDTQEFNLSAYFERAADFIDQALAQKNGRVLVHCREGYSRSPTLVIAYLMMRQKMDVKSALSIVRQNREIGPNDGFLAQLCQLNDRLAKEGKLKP
3CLpro inhibitor – SARS-CoV 3CLpro protease inhibitors, primary screen, biochemical, quenched FRET | Replicase polyprotein 1ab (Severe acute respiratory syndrome coronavirus), P0C6X7 | recombinant SARS-CoV 3CLpro, quenched FRET peptide cleavage | inhibition, % at 6 µM | actives 0.14% (n = 290,000); in the data active = inhibition above about 12%
PfHsp40 yeast – rescue of yeast from PfHsp40 toxicity, primary screen, S. cerevisiae, ATP luminescence; AID 504582, 2011; actives 0.68% (n = 340,000); growth rescue, % at 12.5 µM; S. cerevisiae expressing PfHsp40, growth rescue; in the data active = growth rescue above about 28%, passing the limit was not always enough;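 also: yeast W303a lacking pdr1 and pdr3 grown in galactose medium; growth measured after three days at 30 °C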
Vc quorum ag-2 – V. cholerae lux activation without autoinducers – BH1578 luxS cqsA deficient, cherry-pick, plate reader, dose response; V. cholerae BH1578 lux reporter, luminescence, 6 h; shares compounds with Vc quorum ag-1; 620 tested, under 10 active; AID 602243, 2012; activation, % at 50 µM; call rule not given here
An asterisk follows results filed as active. Compounds with a hit are over-represented: about 1.7% of the library has one in this group of screens.

Screening Cc1c(Br)c([N+](=O)[O-])nn1CC(=O)Nc1ccc(C(N)=O)cc1 returned Vc quorum ag-1 -0.2, MazEF act 9.3, BJeLR lethal -8.3, DUSP3 inh 5.1, 3CLpro inhibitor -2.5 and PfHsp40 yeast -1.6.
Screening N#Cc1ncc(N=Cc2ccc(N(CCCl)CCCl)cc2)s1 returned Vc quorum ag-1 -0.8, MazEF act -0.2 and PfHsp40 yeast -0.1.
CC(C)CC(=O)N1CCN(Cc2cccc(F)c2)CC1 was read as Vc quorum ag-1 inactive, MazEF act 0.7, BJeLR lethal -1.1, DUSP3 inh 23.2, 3CLpro inhibitor 0.7 and PfHsp40 yeast 0.6.
`Cc1nn(-c2ccccc2)c(C)c1NC(=O)COC(=O)c1cc(Br)ccc1O` gave Vc quorum ag-1 26.8, MazEF act -8.4, BJeLR lethal -10.3, PfHsp40 yeast -1.0 and Vc quorum ag-2 0.6.
Screening C=CCN1CCc2cc(O)c(O)cc2C(c2ccccc2)C1 (configuration not stated) returned Vc quorum ag-1 0.6, MazEF act -0.2 and PfHsp40 yeast -1.5.
For COC(C(=O)Nc1ccccc1C(=O)N1CCOCC1)c1ccccc1 (configuration not stated) the results were Vc quorum ag-1 10.8, MazEF act 6.3, BJeLR lethal -11.7, DUSP3 inh -4.4, 3CLpro inhibitor -3.5, PfHsp40 yeast 24.7 and Vc quorum ag-2 -0.3.
CCNC(=S)Nc1ccc(N2CCCCC2)cc1 was read as MazEF act 8.4, BJeLR lethal 10.7, DUSP3 inh 11.1, 3CLpro inhibitor -0.1 and PfHsp40 yeast -0.8.
Screening CCNC(=O)C1CCCN(C(=O)c2ccc(-c3ccccc3)cc2)CC1 (configuration not stated) returned Vc quorum ag-1 1.6.
`CCCn1nnnc1NCc1ccc(SC)cc1` gave MazEF act 10.0, BJeLR lethal 6.0, DUSP3 inh 5.8, 3CLpro inhibitor -3.4, PfHsp40 yeast -0.4 and Vc quorum ag-2 inactive.
Screening CCc1ccc(OCCNC(=O)c2cccs2)cc1 returned MazEF act -0.6, BJeLR lethal 9.7, DUSP3 inh 11.3, 3CLpro inhibitor 0.3, PfHsp40 yeast 1.1 and Vc quorum ag-2 inactive.
`CCCCN(C)C(=O)C1CCN(CCCc2ccccc2)CC1` gave Vc quorum ag-1 -0.2, MazEF act -0.7, BJeLR lethal 3.9, DUSP3 inh 15.9, 3CLpro inhibitor 0.7 and PfHsp40 yeast 0.8.
For CC(C)(C)Cc1nc(-c2ccccn2)no1 the results were Vc quorum ag-1 14.3, MazEF act -2.5, BJeLR lethal -3.7, DUSP3 inh -0.2, 3CLpro inhibitor -3.7, PfHsp40 yeast 0.8 and Vc quorum ag-2 0.3.
For CCC1Nc2ncnc(N3CCN(c4ccccc4)CC3)c2N(Cc2ccccc2)C1=O (configuration not stated) the results were Vc quorum ag-1 6.2, MazEF act 0.1, PfHsp40 yeast 0.9 and Vc quorum ag-2 0.4.
O=C(O)C1OC1(c1ccccc1Cl)c1ccccc1Cl (configuration not stated) was read as Vc quorum ag-1 -1.6, MazEF act -2.5 and PfHsp40 yeast -0.8.
For Cc1[nH]c2ccc3c(ncn3CCC#N)c2c1C the results were Vc quorum ag-1 14.3, MazEF act 9.5, BJeLR lethal 9.8, DUSP3 inh 1.8, 3CLpro inhibitor -7.5, PfHsp40 yeast 1.1 and Vc quorum ag-2 0.8.
For c1cc2c(c(CC3CO3)c1CC1CO1)OCCOCCOCCOCCO2 (configuration not stated) the results were Vc quorum ag-1 inactive and MazEF act 6.6.
Screening Cc1ccc(OCCC(=O)OCC(=O)Nc2ccc3c(c2)OCO3)cc1 returned Vc quorum ag-1 14.3, MazEF act 4.3, BJeLR lethal 1.4, PfHsp40 yeast 0.0 and Vc quorum ag-2 -0.1.
Screening COc1cc(NC(=O)C2=C(C)OCCS2)c(Cl)cc1C(=O)NCCN(C)C returned Vc quorum ag-1 34.2*, MazEF act 3.1, BJeLR lethal -3.3, DUSP3 inh 44.0, 3CLpro inhibitor -5.4, PfHsp40 yeast 0.1 and Vc quorum ag-2 0.7.
For CC(C)Cn1cnc2c(=O)oc3ccccc3c21 the results were Vc quorum ag-1 1.5, MazEF act -17.6, BJeLR lethal -1.0, DUSP3 inh 28.6, 3CLpro inhibitor -2.4 and PfHsp40 yeast -2.5.
`COC(=O)c1cc(COC(=O)c2ccc(OC)c(S(=O)(=O)N3CCCC3)c2)oc1C` gave Vc quorum ag-1 12.5, MazEF act -2.1, BJeLR lethal -2.5, DUSP3 inh 15.9, 3CLpro inhibitor -5.4, PfHsp40 yeast -0.2 and Vc quorum ag-2 -0.1.
COc1ccc(-c2noc(CCC(=O)N3CCN(c4cccc(C(F)(F)F)c4)CC3)n2)cc1 was read as Vc quorum ag-1 25.0*, MazEF act -2.6, BJeLR lethal -5.4, DUSP3 inh 28.6, 3CLpro inhibitor 0.1, PfHsp40 yeast 0.1 and Vc quorum ag-2 0.5.
Screening C=CC[C@@H](Cc1ccc(F)cc1)C(=O)OC[C@@H]1CCCN1C(=O)[C@@H](CC=C)CC(=O)N[C@H](CO)Cc1ccccc1 returned Vc quorum ag-1 -0.2, MazEF act 7.9 and PfHsp40 yeast 13.6.
For Cc1cc(Cl)ccc1OCC(=O)OCC(=O)NC1CCS(=O)(=O)C1 (configuration not stated) the results were Vc quorum ag-1 14.3, MazEF act 3.8, PfHsp40 yeast -0.8 and Vc quorum ag-2 -0.2.
`Cc1onc(-c2ccccc2)c1C(=O)Nc1nc2c(s1)CCCC2` gave Vc quorum ag-1 7.6*, MazEF act -2.0, BJeLR lethal -1.5, DUSP3 inh -6.0, 3CLpro inhibitor 5.0, PfHsp40 yeast 2.7 and Vc quorum ag-2 -0.1.
